Reference: PubChem BioAssay (NCATS)
Records with an inconclusive call do not appear. Values without a mark were called inactive. The source made the active and inactive calls. The call rests on the fitted dose curve; in most records, active means well fitted curve in the direction sought with a large enough effect; inconclusive means small, poorly fitted or top-dose-only effect, or another doubt; inactive means no such curve, though single readings can be large; an effect the other way counts as inactive or inconclusive.

Key:
[1] = Primary redox qHTS assay for identification of artifact compounds. (AID 1845223)
Procedure, shortened: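 Redox-cycling detection via DTT (250 uM final) oxidation coupled to Amplex Red (25 uM)/HRP (250 mU/mL) in HBSS. 15 min preincubation plus 30 min after DTT, room temperature. Ex/Em 525/598 nm; 4-parameter Hill fit against DMSO and 10 uM DA3003.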

[2] = Quantitative High-Throughput drug screen in 47 multiple myeloma cell lines against the NCATS MIPE library collection: FR4_PLB cell viability assay (AID 1918924; further: nearly all actives have a fitted effect of over 35% in size; further: potency means the concentration at half of the fitted maximal effect)
Procedure, shortened: (§1)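 Approved and investigational drugs from MIPE 4.0 were added by pin tool to 500 cells per well. After 48 hours at 37C, ATP-based CellTiter-Glo luminescence indicated remaining viability.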

[3] = Quantitative High-Throughput drug screen in 47 multiple myeloma cell lines against the NCATS MIPE library collection: Delta47_JCRB cell viability assay (AID 1918925; further: potency means the concentration at half of the fitted maximal effect; nearly all actives have a fitted effect of over 45% in size)
Procedure, shortened: (§2)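 Viability readout: CellTiter-Glo luminescence following 5 min room-temperature incubation with reagent. Prior exposure: 48 h, 37C, humidified 5% CO2, 500 cells per well.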

[4] = Quantitative High-Throughput drug screen in 47 multiple myeloma cell lines against the NCATS MIPE library collection: EJM_DSMZ cell viability assay (AID 1918926; further: potency means the concentration at half of the fitted maximal effect; nearly all actives have a fitted effect of over 30% in size)
Procedure, shortened: as §2

[5] = Quantitative High-Throughput drug screen in 47 multiple myeloma cell lines against the NCATS MIPE library collection: AMO1_DSMZ cell viability assay (AID 1918927; further: nearly all actives have a fitted effect of over 30% in size; further: potency means the concentration at half of the fitted maximal effect)
Procedure, shortened: as §2

[6] = Quantitative High-Throughput drug screen in 47 multiple myeloma cell lines against the NCATS MIPE library collection: ARP1_JJKsccF8 cell viability assay (AID 1918928; further: potency means the concentration at half of the fitted maximal effect; nearly all actives have a fitted effect of over 40% in size)
Procedure, shortened: (§3)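 Viability screen: myeloma cells (500/well) incubated 48 h at 37 °C, humidified 5% CO2, with pinned library compounds; CellTiter-Glo added, luminescence read; DMSO wells set 100%, medium-only wells 0%.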

[7] = Quantitative High-Throughput drug screen in 47 multiple myeloma cell lines against the NCATS MIPE library collection: Karpas620_DSMZ cell viability assay (AID 1918959); further: nearly all actives have a fitted effect of over 30% in size; further: potency means the concentration at half of the fitted maximal effect
Procedure, shortened: as §1

[8] = Quantitative High-Throughput drug screen in 47 multiple myeloma cell lines against the NCATS MIPE library collection: KHM11_PLB cell viability assay (AID 1918962); further: potency means the concentration at half of the fitted maximal effect; nearly all actives have a fitted effect of over 35% in size
Procedure, shortened: as §1

[9] = Quantitative High-Throughput drug screen in 47 multiple myeloma cell lines against the NCATS MIPE library collection: JIM3_ECACC cell viability assay (AID 1918963; further: potency means the concentration at half of the fitted maximal effect; nearly all actives have a fitted effect of over 35% in size)
Procedure, shortened: as §1

[10] = Quantitative High-Throughput drug screen in 47 multiple myeloma cell lines against the NCATS MIPE library collection: JIM1_ECACC cell viability assay (AID 1918964; further: potency means the concentration at half of the fitted maximal effect)
Procedure, shortened: as §2

[11] = Quantitative High-Throughput drug screen in 47 multiple myeloma cell lines against the NCATS MIPE library collection: INA6_PLB cell viability assay (AID 1918965; further: potency means the concentration at half of the fitted maximal effect; nearly all actives have a fitted effect of over 55% in size)
Procedure, shortened: (§4)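 Inhibition of cell viability is measured here. Each line was plated at 500 cells per well, treated with MIPE 4.0 drugs, kept 48 hours at 37C, then assayed for ATP content by CellTiter-Glo luminescence.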

[12] = Quantitative High-Throughput drug screen in 47 multiple myeloma cell lines against the NCATS MIPE library collection: H1112_PLB cell viability assay (AID 1918967; further: potency means the concentration at half of the fitted maximal effect; nearly all actives have a fitted effect of over 30% in size)
Procedure, shortened: as §2

[13] = Quantitative High-Throughput drug screen in 47 multiple myeloma cell lines against the NCATS MIPE library collection: KMS12BM_JCRB cell viability assay (AID 1918971); further: potency means the concentration at half of the fitted maximal effect; nearly all actives have a fitted effect of over 35% in size
Procedure, shortened: as §2

[14] = Quantitative High-Throughput drug screen in 47 multiple myeloma cell lines against the NCATS MIPE library collection: ARD_JJKsccE7 cell viability assay (AID 1918929; further: potency means the concentration at half of the fitted maximal effect)
Procedure, shortened: as §2

[15] = Quantitative High-Throughput drug screen in 47 multiple myeloma cell lines against the NCATS MIPE library collection: Karpas25_ECACC cell viability assay (AID 1918968)
Procedure, shortened: as §2

[16] = Quantitative High-Throughput drug screen in 47 multiple myeloma cell lines against the NCATS MIPE library collection: KMS12PE_JCRB cell viability assay (AID 1918972)
Procedure, shortened: as §4

[17] = Quantitative High-Throughput drug screen in 47 multiple myeloma cell lines against the NCATS MIPE library collection: KMM1_JCRB cell viability assay (AID 1918960); further: nearly all actives have a fitted effect of over 30% in size; further: potency means the concentration at half of the fitted maximal effect
Procedure, shortened: as §3

[18] = Quantitative High-Throughput drug screen in 47 multiple myeloma cell lines against the NCATS MIPE library collection: JJN3_DSMZ cell viability assay (AID 1918966; further: potency means the concentration at half of the fitted maximal effect; nearly all actives have a fitted effect of over 50% in size)
Procedure, shortened: as §2

[19] = Quantitative High-Throughput drug screen in 47 multiple myeloma cell lines against the NCATS MIPE library collection: Karpas417_ECACC cell viability assay (AID 1918961); conditions: Karpas417 myeloma viability, CellTiter-Glo ATP luminescence, 48 h; viability (% of DMSO): at 45.8 µM (top of the series); further: potency means the concentration at half of the fitted maximal effect
Procedure, shortened: as §4

[20] = Quantitative High-Throughput drug screen in 47 multiple myeloma cell lines against the NCATS MIPE library collection: KMS27_JCRB cell viability assay (AID 1918970)
Procedure, shortened: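 ATP-based viability (CellTiter-Glo luminescence) is measured in cells treated 48 h with approved and investigational drugs at 37 °C. Controls are DMSO-only wells for full viability and media-only wells for none.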

| SMILES | Potency [1] | Potency [2] | Potency [3] | Potency [4] | Potency [5] | Potency [6] | Potency [7] | Potency [8] | Potency [9] | Potency [10] | Potency [11] | Potency [12] | Potency [13] | Potency [14] | Potency [15] | Potency [16] | Potency [17] | Potency [18] | Potency [19] | Potency [20] |
| --- | --- | --- | --- | --- | --- | --- | --- | --- | --- | --- | --- | --- | --- | --- | --- | --- | --- | --- | --- | --- |
| Cc1c(CN2CCN(S(C)(=O)=O)CC2)sc2c(N3CCOCC3)nc(-c3cnc(N)nc3)nc12 | inactive | 0.105 µM (active) | 0.0105 µM (active) | 0.105 µM (active) | 0.0935 µM (active) | 0.0083 µM (active) | 0.0662 µM (active) | 0.0332 µM (active) | 0.0662 µM (active) | 0.0187 µM (active) | 0.264 µM (active) | 1.18 µM (active) | 0.0132 µM (active) |  |  |  |  |  |  |  |
| Cc1cn2c(-c3cn[nH]c3)cnc2c(Nc2ccc(C(=O)N3CCNCC3)cc2F)n1 | inactive | 16.6 µM (active) | 7.43 µM (active) | 18.7 µM (active) | inactive | 23.5 µM (active) |  | 16.6 µM (active) | 23.5 µM (active) | 2.09 µM (active) | 16.6 µM (active) | 20.9 µM (active) | 14.8 µM (active) | 5.9 µM (active) | 18.7 µM (active) | 5.26 µM (active) |  |  |  |  |
| N#CCNC(=O)c1ccc(-c2ccnc(Nc3ccc(N4CCOCC4)cc3)n2)cc1 | inactive | 20.9 µM (active) | 9.35 µM (active) | 11.8 µM (active) |  | 16.6 µM (active) | inactive | 4.69 µM (active) | 13.2 µM (active) | inactive | 1.32 µM (active) | 18.7 µM (active) | 14.8 µM (active) | inactive | 9.35 µM (active) | 5.26 µM (active) | inactive | 13.2 µM (active) |  |  |
| CCn1nnc2c(N3CCOCC3)nc(-c3ccc(NC(=O)Nc4ccc(C(=O)N5CCN(C)CC5)cc4)cc3)nc21 | inactive | 0.0074 µM (active) | 0.0132 µM (active) | 0.469 µM (active) | 0.0526 µM (active) | 0.0662 µM (active) |  |  | 0.0235 µM (active) |  | 0.0053 µM (active) |  | 0.0059 µM (active) | 0.0372 µM (active) | 0.0083 µM (active) | 0.0469 µM (active) |  | 0.0187 µM (active) |  |  |
| CC(=O)Nc1nc(C)c(-c2ccc(Cl)c(S(=O)(=O)NCCO)c2)s1 | inactive | 13.2 µM (active) | 0.662 µM (active) | 11.8 µM (active) | 1.32 µM (active) |  | 6.62 µM (active) | 0.935 µM (active) | 4.69 µM (active) | 1.18 µM (active) | 1.05 µM (active) | 1.48 µM (active) | 18.7 µM (active) | 0.418 µM (active) | 1.18 µM (active) | 5.26 µM (active) | 3.72 µM (active) | 18.7 µM (active) | 0.132 µM (active) | 1.32 µM (active) |
| c1ccc2c(CCNc3ccc(Nc4ccncc4)cc3)c[nH]c2c1 | inactive | inactive | 18.7 µM (active) | 14.8 µM (active) | 1.48 µM (active) |  |  |  | 16.6 µM (active) |  | 23.5 µM (active) | 18.7 µM (active) | 13.2 µM (active) |  | 20.9 µM (active) | 5.26 µM (active) | 2.96 µM (active) | 20.9 µM (active) |  | 4.18 µM (active) |
| CC1(O)CC(c2nc(-c3ccc4ccc(-c5ccccc5)nc4c3)c3c(N)nccn23)C1 (stereo not drawn) | inactive | 7.43 µM (active) | 0.0833 µM (active) | 6.62 µM (active) | 2.96 µM (active) |  | 0.59 µM (active) | 4.18 µM (active) | 0.148 µM (active) | 0.0105 µM (active) | 6.62 µM (active) | 23.5 µM (active) | 16.6 µM (active) | 0.105 µM (active) | 0.372 µM (active) | 2.35 µM (active) | 1.05 µM (active) | 6.62 µM (active) |  | 2.35 µM (active) |
| Cc1ccc2nc(NC(=O)CSc3nc4c(c(=O)n3-c3ccccc3)SCC4)sc2c1 | inactive | 5.9 µM (active) | 18.7 µM (active) | 6.62 µM (active) | 9.35 µM (active) |  |  |  | 18.7 µM (active) |  | 8.33 µM (active) | 11.8 µM (active) | 9.35 µM (active) | 13.2 µM (active) | 5.26 µM (active) |  |  |  | 23.5 µM (active) |  |
| Cc1nc(N)ncc1-c1nc(N2CCOCC2)c2sc(C(C)(C)O)cc2n1 | inactive | 8.33 µM (active) | 0.235 µM (active) | 1.48 µM (active) | 1.32 µM (active) | 0.105 µM (active) |  | 0.662 µM (active) |  | 0.0418 µM (active) | 3.72 µM (active) | 6.62 µM (active) | 8.33 µM (active) | 0.0332 µM (active) | 0.418 µM (active) |  | 0.332 µM (active) | 5.26 µM (active) |  | 0.235 µM (active) |
| O=C(Cc1ccc(-c2ccc(OCCN3CCOCC3)cc2)cn1)NCc1ccccc1 | inactive | 0.0093 µM (active) | 0.0264 µM (active) | 0.0662 µM (active) |  | 0.0166 µM (active) | 0.0042 µM (active) | 0.469 µM (active) | 0.0166 µM (active) | 0.0074 µM (active) | 0.0166 µM (active) | 0.0187 µM (active) | 0.0372 µM (active) | 0.0166 µM (active) |  | 0.0148 µM (active) | 0.0118 µM (active) | 0.132 µM (active) |  |  |
